This is one part of a sample in which hits are shown more often than they occur.
HT1080 IDH1KD tx – toxicity to HT-1080 IDH1 knockdown cells (counter line). 360,000 compounds, 2% hits. AID 686971. Potency, µM (titrated, usually from 46.1 µM), hits mostly cytotoxic. HT-1080 IDH1 knockdown viability, ATP luminescence, 48 h
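IDH1KD HT-1080 cells, 750/well, RPMI + 5% FBS; compound pinned after 2 h settling; 48 h, 37 °C; CellTiter-Glo luminescence; % activity normalised to DMSO and no-cell wells; curves fitted, classed by r2 and efficacy.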
DT40 TDP1 CPT – growth inhibition of DT40 Tdp1-/-;hTDP1 cells with camptothecin (screen for TDP1 inhibitors) | chicken DT40 Tdp1-/-;hTDP1 cells + 20 nM CPT, ATP luminescence, 48 h | Potency, µM (doses to about 46.2 µM), usual class: inhibitors | 420,000 compounds, 12% hits | AID 686979; further: nearly all actives have a fitted effect of over 55% in size
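Cell growth measured by CellTiter-Glo luminescence after a minimum 48 h, 37 C compound exposure with 20 nM CPT in Tdp1-knockout DT40 cells stably expressing hTDP1, seeded 400/well; qHTS titration format.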
DT40 TDP1 no CPT – qHTS for Inhibitors of human tyrosyl-DNA phosphodiesterase 1 (TDP1): qHTS in cells in absence of CPT | DT40 Tdp1-/- hTDP1 cells, no CPT, ATP luminescence, 48 h | Potency, µM (doses to about 46.2 µM), actives largely listed as inhibitors | 420,000 compounds, 15% hits | AID 686978, 2013; further: nearly all actives have a fitted effect of over 55% in size
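Chicken DT40 Tdp1-/- cells complemented with human TDP1, screened without camptothecin (DMSO vehicle only), 400 cells/well. Compounds pin-transferred, cells incubated at 37 °C for at least 48 hr. Growth read as ATP-dependent luminescence (CellTiter-Glo, 30 min at RT).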
IL-1B inflam inh – inhibitors of inflammasome signaling (IL-1 beta secretion); THP-1 LPS/ATP IL-1B secretion, AlphaLISA, 16 h; active compounds read low; activity change, % at 57.5 µM; 360,000 compounds, 4.7% hits; AID 743279; in the data active means activity change below about -50%; inconclusive means mostly about -30% to -49%
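THP-1 cells pretreated 1 hr with compounds (up to 57.5 uM final), then stimulated with LPS (250 ng/mL final) plus ATP (1.25 mM final); secreted IL-1B measured by AlphaLISA after 16 hr, decreased signal indicating inhibition.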
ALOX12 inh – ALOX12 (human) lipoxygenase inhibition. P18054. purified 12hLO, xylenol orange hydroperoxide absorbance. Potency, µM (top dose mostly 108 µM), hits mostly inhibitors. 580,000 compounds, 1.1% hits. AID 1671190
Target sequence (P18054 whole entry, looked up): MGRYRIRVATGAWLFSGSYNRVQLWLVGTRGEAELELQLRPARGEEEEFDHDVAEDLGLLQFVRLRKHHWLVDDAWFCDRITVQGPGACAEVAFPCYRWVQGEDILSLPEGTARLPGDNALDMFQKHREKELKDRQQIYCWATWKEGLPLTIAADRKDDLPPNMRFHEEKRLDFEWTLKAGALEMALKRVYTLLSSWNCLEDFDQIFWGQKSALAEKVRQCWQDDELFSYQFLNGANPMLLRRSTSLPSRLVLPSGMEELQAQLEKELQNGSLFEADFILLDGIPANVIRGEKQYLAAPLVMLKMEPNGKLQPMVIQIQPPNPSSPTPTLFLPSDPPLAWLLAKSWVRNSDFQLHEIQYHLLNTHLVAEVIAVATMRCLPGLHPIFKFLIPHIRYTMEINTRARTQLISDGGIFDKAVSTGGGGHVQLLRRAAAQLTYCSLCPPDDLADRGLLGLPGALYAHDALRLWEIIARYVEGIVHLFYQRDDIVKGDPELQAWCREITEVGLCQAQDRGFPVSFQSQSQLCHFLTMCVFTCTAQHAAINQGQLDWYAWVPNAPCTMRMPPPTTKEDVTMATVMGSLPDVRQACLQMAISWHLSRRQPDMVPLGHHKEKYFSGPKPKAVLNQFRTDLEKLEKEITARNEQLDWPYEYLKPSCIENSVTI
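Hydroperoxide product was detected by ferrous iron/xylenol orange as the 573 to 405 nm absorbance ratio. Arachidonic acid at 40 uM (final) was turned over for 30 min at room temperature by 150 nM human 12hLO, pH 7.0 Hepes buffer, after 15 min compound preincubation.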
HT1080-NT tox – kills 2HG-producing HT-1080-NT fibrosarcoma cells; 360,000 compounds, 1.6% hits; AID 686970; Potency, µM (titrated, usually from 46.1 µM), actives largely listed as cytotoxic; HT-1080-NT fibrosarcoma viability, CellTiter-Glo ATP luminescence, 48 h;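 further: NT is the 2HG producing partner of a matched IDH1 knockdown line; nearly all actives have a fitted effect of over 55% in size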
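Read-out is CellTiter-Glo luminescence after 10 minutes at room temperature, following 48 hours' compound treatment of HT-1080-NT cells (750 cells/well, RPMI, 5% FBS, 37 degrees C).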
Hits are given with their value; ! = a repeat was not active. Unless noted, the call rests on the fitted dose curve; in most records, active means well fitted curve in the direction sought with a large enough effect; inconclusive means small, poorly fitted or top-dose-only effect, or another doubt; inactive means no such curve, though single readings can be large; an effect the other way counts as inactive or inconclusive.

Results for CCCSc1nnc2n(C)c(=O)c3c4c(sc3n12)CCC4 ?
HT1080 IDH1KD tx: inconclusive; DT40 TDP1 CPT: inconclusive; DT40 TDP1 no CPT: inconclusive; IL-1B inflam inh: inactive; ALOX12 inh: inactive; HT1080-NT tox: inactive

How did CCN(Cc1ccccc1)S(=O)(=O)c1ccc(C(=O)Nc2nnc(-c3ccccc3OC)o2)cc1 do in these assays?
HT1080 IDH1KD tx: inactive; DT40 TDP1 CPT: 11.6µM; DT40 TDP1 no CPT: 8.2µM; IL-1B inflam inh: inactive; ALOX12 inh: inactive; HT1080-NT tox: inactive

How did CS(=O)(=O)c1ncc(Cl)c(C(=O)Nc2ccc3ccccc3c2)n1 do in these assays?
HT1080 IDH1KD tx: 2.91µM; DT40 TDP1 CPT: 1.03µM; DT40 TDP1 no CPT: 0.651µM; IL-1B inflam inh: -99.1; ALOX12 inh: inactive; HT1080-NT tox: 9.2µM

How did CCOC(=O)N1CCN(C(=O)CCS(=O)(=O)c2ccc3c(c2)CCN3C(=O)CC)CC1 do in these assays?
HT1080 IDH1KD tx: inactive; DT40 TDP1 CPT: inactive; DT40 TDP1 no CPT: inactive; IL-1B inflam inh: inactive; ALOX12 inh: inactive; HT1080-NT tox: inactive

What do the screens show for `COc1ccc(NC(=O)CSc2nnc(C3CC3)n2-c2ccccc2)cc1`?
HT1080 IDH1KD tx: inactive; DT40 TDP1 CPT: inactive; DT40 TDP1 no CPT: inactive; IL-1B inflam inh: inactive; ALOX12 inh: inactive; HT1080-NT tox: inactive

What do the screens show for `C/C(=N/Nc1ccc(S(=O)(=O)Nc2ccc(C)cc2C)cc1[N+](=O)[O-])c1ccc(C)c([N+](=O)[O-])c1`?
ALOX12 inh: inactive

What do the screens show for `CCc1ccc(Nc2nc3c(S(=O)(=O)c4cccc(Cl)c4)nnn3c3ccsc23)cc1`?
DT40 TDP1 CPT: 6.51µM; DT40 TDP1 no CPT: 4.61µM; ALOX12 inh: inactive

How did CC(=O)N1CCc2c(sc(NC(=O)C3CC3)c2-c2nc3ccccc3s2)C1 do in these assays?
HT1080 IDH1KD tx: inconclusive; DT40 TDP1 CPT: 16µM; DT40 TDP1 no CPT: 15µM; IL-1B inflam inh: -84; ALOX12 inh: inconclusive; HT1080-NT tox: inconclusive

How did COc1cccc2c1C(CO)N1C(C#N)C3CC(C(=O)O)C(C1C2)N3C (configuration not stated) do in these assays?
HT1080 IDH1KD tx: inconclusive; DT40 TDP1 CPT: 0.18µM; DT40 TDP1 no CPT: 0.21µM; IL-1B inflam inh: -116; ALOX12 inh: inactive; HT1080-NT tox: inactive

How did CCOc1ccccc1NC(=O)c1ccc2c(Cl)c3c(nc2c1)CCC3 do in these assays?
DT40 TDP1 CPT: inactive; DT40 TDP1 no CPT: inactive; ALOX12 inh: inactive

What do the screens show for `CCN(C(=O)COc1ccc2c(=O)c(Oc3ccccc3)c(C)oc2c1)C1CCS(=O)(=O)C1` (configuration not stated)?
ALOX12 inh: inactive

How did COc1ccc(F)cc1S(=O)(=O)NCCc1csc2nc(-c3cccc(C)c3)nn12 do in these assays?
DT40 TDP1 CPT: inconclusive; DT40 TDP1 no CPT: inconclusive; ALOX12 inh: inactive

What do the screens show for `COc1ccccc1-c1nc(S(=O)(=O)c2ccccc2)c(N2CCCCC2)o1`?
HT1080 IDH1KD tx: inactive; DT40 TDP1 CPT: inconclusive; DT40 TDP1 no CPT: inconclusive; IL-1B inflam inh: inactive; ALOX12 inh: inconclusive; HT1080-NT tox: inactive

What do the screens show for `CCOc1ccc(C(=O)Nc2ccc(-n3nncc3-c3ccc(OC)cc3)cc2)cc1`?
DT40 TDP1 CPT: inconclusive; DT40 TDP1 no CPT: inconclusive; ALOX12 inh: inactive

Results for Cc1ccc(S(=O)(=O)c2nnn3c2nc(NC2CCCCCC2)c2sccc23)cc1C ?
DT40 TDP1 CPT: 14.6µM; DT40 TDP1 no CPT: 20.6µM; ALOX12 inh: inactive

How did O=[N+]([O-])c1ccc(C[n+]2ccc(Cc3ccccc3)cc2)cc1 do in these assays?
HT1080 IDH1KD tx: inactive; DT40 TDP1 CPT: 18µM; DT40 TDP1 no CPT: 10µM; IL-1B inflam inh: inactive; ALOX12 inh: inactive; HT1080-NT tox: inconclusive

Results for COc1cc(OC)c2ccc(=O)oc2c1C(CC(=O)N1CCOCC1)c1ccc2c(c1)OCO2 (configuration not stated) ?
HT1080 IDH1KD tx: inactive; DT40 TDP1 CPT: inactive; DT40 TDP1 no CPT: inactive; IL-1B inflam inh: inactive; ALOX12 inh: inactive; HT1080-NT tox: inactive

What do the screens show for `COc1ccc(CCCc2nnc(SCC(=O)Nc3ccc(C)cc3)o2)cc1C`?
DT40 TDP1 CPT: inactive; DT40 TDP1 no CPT: inactive; ALOX12 inh: 18µM!

How did Cc1ccc(OCC(=O)N(Cc2ccc(Cl)cc2)Cc2ccco2)cc1C do in these assays?
DT40 TDP1 CPT: inconclusive; DT40 TDP1 no CPT: 21µM; ALOX12 inh: inconclusive

Results for Cc1cccc(N2CCN(C(=O)CCNS(=O)(=O)c3ccc4c(c3)CCN4C(=O)C3CC3)CC2)c1C ?
DT40 TDP1 CPT: 18µM; DT40 TDP1 no CPT: 18µM; ALOX12 inh: inactive

Results for CC(C)n1nc(C(=O)Nc2nc(-c3ccc(Cl)s3)cs2)c2ccccc2c1=O ?
ALOX12 inh: inactive

Screens deposited in PubChem by National Center for Advancing Translational Sciences (NCATS).
